Experimental findings from PubChem BioAssay AID2330 (Broad Institute, 2010) are described below.

Hit rate of the full screen: of about 37,000 compounds, about 2,800 (7.6%) were called active. Not shown: some 1% with an inconclusive outcome. The entries come from a sample that favours actives as a whole. Unmarked numbers belong to inactive results. Cut-off read from the data, not from the text of the source: active = inhibition above about 80%; inconclusive = no clear call, values can overlap the other calls; inactive = below that.

The test is described as follows: NOMO-1 AML cell viability reduction, primary screen, STK33 inhibitor project, CellTiter-Glo luminescence (AID 2330). The following applies: NOMO-1 AML viability, 72 h, active compounds read high, concentration not given here. For orientation: In ATP-based viability assays light output follows the ATP content of the culture.
As for `C[C@H](CO)N1C[C@H](C)[C@H](CN(C)S(=O)(=O)c2cccs2)Oc2ccc(NS(=O)(=O)c3ccc(Cl)cc3)cc2CC1=O`, the inhibition was 12.4%.

In the case of `COc1ccc2nc3c(nc2c1)C(=O)c1ccccc1C3=O`, the inhibition was 29.2%.

As to `CCOc1c(S(=O)(=O)NCc2cccnc2)ccc(Cl)c1Cl`, the inhibition is -5.95%.

In the case of `CN1CCN(CC(=O)Nc2sc3c(c2C#N)CCC(C(C)(C)C)C3)CC1` (stereo not given), the inhibition is 115% (active).

For the molecule `C[C@H]1CN([C@@H](C)CO)C(=O)c2cccc(NC(=O)CCCCCC(=O)Nc3ccccc3N)c2O[C@@H]1CN(C)S(=O)(=O)c1cn(C)cn1`, the inhibition was 5.62%.

As for `COc1ccc(S(=O)(=O)N(C)C[C@H]2Oc3ccc(NS(=O)(=O)c4ccc(C)cc4)cc3CC(=O)N([C@@H](C)CO)C[C@@H]2C)cc1`, the inhibition was 16.4%.

For the molecule `C[C@H]1CN([C@@H](C)CO)C(=O)c2cccc(NC(=O)CCCCCC(=O)Nc3ccccc3N)c2O[C@H]1CN(C)C(=O)Nc1ccccc1`, the inhibition is 10.1%.

On to `C[C@H]1CN([C@@H](C)CO)C(=O)Cc2cc(NS(=O)(=O)c3ccc(Cl)cc3)ccc2O[C@@H]1CN(C)S(=O)(=O)c1ccccc1`, for which the inhibition is 48.5%.

In the case of `COC(=O)CSc1nnc(-c2ccc(Cl)cc2)n1-c1ccc(Br)cc1`, the inhibition was 95.1% (active).

`C[C@H](CO)N1C[C@H](C)[C@H](CN(C)S(C)(=O)=O)Oc2ccc(NC(=O)c3ccncc3)cc2CC1=O`: the inhibition is -14.9%.

On to `C=C1C(=O)O[C@@H]2[C@H]3C(CO)=CC(=O)C3=C(C)C[C@H](OC(=O)Cc3ccc(O)cc3)[C@@H]12`, for which the inhibition was 120% (active).

For `C[C@H](CO)N1C[C@H](C)[C@@H](CN(C)C(=O)Nc2ccc3c(c2)OCO3)Oc2c(cccc2N(C)C)C1=O`, the inhibition is 13.3%.

Take `Cc1ccc(-c2nc(S(=O)(=O)c3ccc(Br)cc3)c(SCC(N)=O)o2)cc1`: the inhibition was 11.1%.

With `COC(=O)c1ccccc1NC(=O)C(C)Oc1ccccc1F` (stereo not given), the inhibition is 8.1%.

As for `C[C@@H]1CN([C@H](C)CO)C(=O)c2cccc(NS(=O)(=O)c3ccc(Cl)cc3)c2O[C@@H]1CN(C)Cc1ccc(Oc2ccccc2)cc1`, the inhibition was 49.7%.

As to `C[C@@H]1CN([C@H](C)CO)C(=O)c2cccc(NC(=O)c3nc4ccccc4s3)c2O[C@H]1CN(C)Cc1ccccc1`, the inhibition was 96.6% (active).

For `C[C@@H]1CN([C@H](C)CO)C(=O)c2cccc(NS(=O)(=O)c3ccc(Cl)cc3)c2O[C@@H]1CN(C)Cc1ccc(Cl)c(Cl)c1`, the inhibition is 33.7%.

For the molecule `Cc1ccc(S(=O)(=O)Nc2ccc3c(c2)C(=O)N([C@@H](C)CO)C[C@H](C)[C@@H](CN(C)Cc2ccc4c(c2)OCO4)O3)cc1`, the inhibition is 24.6%.

Consider `C[C@@H]1CN([C@H](C)CO)C(=O)Cc2cc(NC(=O)Nc3ccc(F)cc3)ccc2O[C@@H]1CN(C)Cc1ccc2c(c1)OCO2`, for which the inhibition is 31%.

For the molecule `Cc1noc(C)c1S(=O)(=O)Nc1ccc2c(c1)CC(=O)N([C@H](C)CO)C[C@@H](C)[C@@H](CN(C)Cc1ccc(C(=O)O)cc1)O2`, the inhibition was -16.8%.

The term inhibition denotes the drop in the measured response relative to a control, in per cent.
